Assay results: PubChem BioAssay (EPA / NIEHS)
Activity calls are given as the source filed them. The calls were made as follows: active = hit-call score of the fitted dose curve at least 0.9, where 1 is the maximum; inactive = score below 0.9.

test: BSK_3C_TissueFactor: BioMAP Diversity Plus: 3C Assay for Tissue Factor Biomarker Activity (AID 2282997); conditions: BioMAP 3C HUVEC, tissue factor biomarker readout; actives raise or lower the signal
Description: BSK_3C is a cell-based, multiplexed-readout assay that uses umbilical vein endothelium, a human vascular primary cell, with measurements taken at 24 hours after chemical dosing in a 96-well plate.BSK_3C_TissueFactor is an assay component measured in the BSK_3C assay. It measures Tissue Factor antibody related to regulation of gene expression using ELISA technology.Data from the assay component BSK_3C_TissueFactor was analyzed into 1 assay endpoint. This assay endpoint, BSK_3C_TissueFactor, was analyzed with bidirectional fitting relative to DMSO as the negative control and baseline of activity. Using a type of binding reporter, gain or loss-of-signal activity can be used to understand changes in the signaling as they relate to the gene F3. Furthermore, this assay endpoint can be referred to as a primary readout, because this assay has produced multiple assay endpoints where this one serves a signaling function. To generalize the intended target to other relatable targets, this assay endpoint is annotated to the cytokine intended target family, where the subfamily is coagulation factor.
The levels of cell surface (or secreted, indicated by the prefix "s") biomarker endpoints were measured by ELISA. Overt cytotoxicity to cells in confluent adherent cultures (all systems other than the BT system) was assessed by measuring total protein levels using sulforhodamine B (SRB) staining in parallel cultures at the time of biomarker measurements, indicated as SRB endpoints. For proliferation assays for adherent cell types, individual cell types are cultured at sub-confluence and relative cell numbers quantified by SRB staining at time points optimized for each system (48 h: 3C and CASM3C systems; 72 h: BT and HDF3CGF systems; 96 h: SAg system). SRB was performed by staining cells with 0.1% SRB after fixation with 10% TCA and reading wells at 560 nm.Viability and proliferation of PBMC (T cells) was quantified by Alamar Blue reduction for the SAg and BT systems. For PBMC viability (referred to as PBMC Cytotoxicity within the assay endpoint names), cells were plated (75,000/well in a 96-well plate) and then chemical samples added for 1 h before addition of activators, SEB and TSST-1 (20 ng/mL final concentration each). Cells were incubated for 90 h. Then, Alamar Blue (20 uL/well) (Invitrogen, Cat DAL1100) was added for 6 h, and the plates were read with a fluorescence microplate reader at 546/580 nm (excitation/emission). For PBMC proliferation, cells were plated and activated as above but incubated for only 16 h prior to addition of Alamar Blue. Plates were read after 6 h.

SMILES	AC50	outcome
CCc1c(C(=O)NN2CCCCC2)nn(-c2ccc(Cl)cc2Cl)c1-c1ccc(Br)cc1	11.7 µM (active)	–
CCCCOC(=O)CCCCCCCCC(=O)OCCCC	–	inactive
Cc1nc(-c2ccc3c(c2)CCN(CCC2CCC(NC(=O)/C=C/c4ccc(F)cc4)CC2)CC3)no1 (stereo not given)	–	inactive
CCCCCCCCCCCC(=O)OC	–	inactive
COCCOC[C@H](CC1(C(=O)NC2CCC(C(=O)O)CC2)CCCC1)C(=O)Oc1ccc2c(c1)CCC2 (stereo not given in full)	–	inactive
CCCCCCC(=O)OCC	–	inactive
CCNc1cccc(C)c1	–	inactive
O=c1[nH]cc(F)c(=O)[nH]1	–	inactive
Nc1nc(N)c2nc(CNc3ccc(C(=O)N[C@@H](CCC(=O)O)C(=O)O)cc3)cnc2n1	–	inactive
Cc1ccc(N(C)C)cc1	–	inactive
CCCCCCCCCCCCCCCCCC(=O)O	–	inactive
CC(=O)Oc1ccccc1C(=O)O	–	inactive
O=C(O)CCCCC(=O)O	–	inactive
Cc1cccc(Nc2cc(Cl)nc(SCC(=O)O)n2)c1C	–	inactive
Cc1ccc(C(C)C)c(O)c1	1.38 µM (active)	–
CNC(=O)[C@H]1O[C@@H](n2cnc3c(NCc4cc(Cl)ccc4OCc4cc(C)no4)ncnc32)[C@H](O)[C@@H]1N	–	inactive
NS(=O)(=O)c1cc2c(cc1Cl)NCNS2(=O)=O	–	inactive
Cc1ccc2ncccc2c1	–	inactive
CN1CCCC1=O	–	inactive
CC1(C)CC(N=C=O)CC(C)(CN=C=O)C1 (stereo not given)	–	inactive

SMILES	AC50	outcome
CCCCCCCCCCO	–	inactive
CC(=O)OCCOCCOCCOC(C)=O	–	inactive
C[C@]12C=CC(=O)C=C1CC[C@@H]1[C@@H]2C(=O)C[C@@]2(C)[C@H]1CC[C@]2(O)C(=O)CO	–	inactive
C1CCC(SSC2CCCCC2)CC1	20 µM (active)	–
CCCCc1ccc2c(n1)[C@@H](c1ccc(OC)cc1C[C@H](C)C(=O)O)[C@H](C(=O)O)[C@H]2c1ccc2c(c1)OCO2	–	inactive
C=CCOC(=O)c1ccccc1C(=O)OCC=C	–	inactive
Oc1ccc2c(c1)OC[C@@H](N1CCC(O)(c3ccc(F)cc3)CC1)[C@H]2O	–	inactive
CN1CCN(Cc2cc(-c3ccc4[nH]c(=O)oc4c3)co2)[C@@H](c2ccc(F)cc2)C1	–	inactive
CCOc1ccc2c(c1)C(C)=CC(C)(C)N2	–	inactive
CCCCCCCCCCCCCO	33.1 µM (active)	–
CC1=C(/C=C/C(C)=C/C=C/C(C)=C/CO)C(C)(C)CCC1	–	inactive
COc1ccc(C)cc1N	–	inactive
COc1cc(S(=O)(=O)O)c(C)cc1N=Nc1c(O)ccc2cc(S(=O)(=O)O)ccc12	–	inactive
Nc1ccc(S(=O)(=O)c2ccc(N)cc2)cc1	–	inactive
OC[C@@H](O)[C@@H](O)[C@H](O)[C@H](O)CO	–	inactive
O=[N+]([O-])C(CO)(CO)CO	–	inactive
NC(=O)Cn1c(=O)cc(CCN2CCN(c3nccc4sccc34)CC2)c2ccc(F)cc21	–	inactive
O=C(O)Cc1ccccc1Nc1c(Cl)cccc1Cl	–	inactive
C[Si]1(C)O[Si](C)(C)O[Si](C)(C)O[Si](C)(C)O1	–	inactive
Cc1ccc(C)c(C)c1	–	inactive
